From PubChem
Calpain2 inh – blocks pig calpain II enzyme activity | purified calpain II, fluorogenic peptide substrate, 30 min | inhibition, % at 16 µM | hit rate 0.37% among 220,000;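 active means inhibition above about 50%, limit read from the data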
Lmaj promast – inhibitors of Leishmania major promastigote growth. AID 1063. Leishmania major promastigotes, resazurin fluorescence viability. inhibition, % at 10 µM. hit rate 9% among 200,000; in the data active means inhibition above about 50%;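 further: promastigotes grown with compound for 44 hours at 28 °C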
ROMK primary – modulators of human ROMK potassium channel; P48048; Tet-inducible ROMK, thallium flux fluorescence; actives lie on both sides; B-score at 10 µM; hit rate 2% among 130,000;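 active means signal ratio slope over the read window, or its plate-corrected B-score, at least 3 SD from the plate mean, either direction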;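 further: B-score of the F/F0 ratio slope over 7 to 12 s after thallium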
Target sequence (P48048 whole entry, looked up): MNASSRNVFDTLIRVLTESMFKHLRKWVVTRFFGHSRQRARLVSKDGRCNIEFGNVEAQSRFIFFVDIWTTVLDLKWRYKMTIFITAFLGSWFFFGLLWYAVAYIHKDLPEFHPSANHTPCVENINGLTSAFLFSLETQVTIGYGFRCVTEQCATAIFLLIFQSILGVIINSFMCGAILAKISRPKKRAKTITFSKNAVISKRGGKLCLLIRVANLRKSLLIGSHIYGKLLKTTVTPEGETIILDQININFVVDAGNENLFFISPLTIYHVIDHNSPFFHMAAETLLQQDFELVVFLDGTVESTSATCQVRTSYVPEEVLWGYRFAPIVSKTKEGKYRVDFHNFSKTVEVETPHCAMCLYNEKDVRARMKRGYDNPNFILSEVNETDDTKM
WT yeast gro inh – growth inhibition of WT yeast, mitochondrial fusion screen | AID 1362 | inhibition, % at 10 µM | hit rate 2.1% among 190,000 | mitochondrial fusion phenotypic screen, WT strain; in the data active means inhibition above about 58%; tested in S. cerevisiae
Cl transport mod – KCC2 (human) Cl- transport modulation; Q9H2X9; KCC2 cells, thallium flux FluoZin-2 fluorescence; B-score of Tl+ flux slope (higher = more flux/activation; lower = inhibition) at 10 µM; hit rate 2.2% among 190,000; AID 1456;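 active means thallium flux slope and its plate-corrected score both differing from the plate sample mean at a set confidence after two filtering rounds, in either direction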;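 further: slope of fluorescence scaled to starting intensity during 10 to 20 s after thallium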
KCC2 sec1 – KCC2 (human) modulation, secondary assay. HEK293-KCC2, thallium flux, FluoZin2 fluorescence; hits give high values. shares compounds with Cl transport mod. normalised thallium flux (F/F0 slope) at 10 µM. hit rate 15% among 3,700;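 active means thallium flux slope above the same plate's solvent-only control mean plus 3 SD; inconclusive means the two replicate wells disagree; inactive means no significant difference from solvent-only control wells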
KCC2 bumet counter – thallium flux persisting under bumetanide in KCC2 cells, counter-screen secondary assay; HEK293-KCC2 + bumetanide/ouabain, thallium flux FluoZin2; hits give high values; normalized thallium flux at 10 µM; shares compounds with Cl transport mod; hit rate 49% among 3,700; AID 1714;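 active means thallium entry rate above the same plate's blocked-transporter control wells by more than 3 SD; inconclusive means the two repeat wells disagree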;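 further: raw slope of fluorescence over initial fluorescence between 10 and 20 s after thallium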
KCC2 sec2 – confirmation of human KCC2 transport modulators | shares compounds with Cl transport mod | HEK293-KCC2, thallium flux FluoZin2 fluorescence; actives lie on both sides; F/F0 rise rate, 10–20 s post-thallium | normalized thallium flux at 10 µM | hit rate 23% among 3,700 | AID 1715;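 active means thallium flux slope more than 3 SD above or below the plate's solvent-only control mean, mostly below; inconclusive means the two repeat wells disagreed; inactive means no significant shift from solvent-only controls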;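 further: raw slope with 0.1% DMSO as baseline and bumetanide as block control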
HEK counter1 – acts in parental HEK cells, KCC2 counter-screen. shares compounds with Cl transport mod. HEK293 parental cells, thallium flux FluoZin2, ouabain; baseline-ratio fluorescence slope, 10–20 s after thallium. thallium flux rate (normalised fluorescence) at 10 µM. hit rate 46% among 3,700. AID 1716;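 active means thallium flux rate significantly above the same plate's solvent-only control wells, beyond their mean plus 3 SD; inconclusive means the two replicate wells gave conflicting results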
KCC2 ouabain – modulates human KCC2 on retest with ouabain; raw Tl+ flux slope (below DMSO = inhibition, above = activation) at 10 µM; hit rate 48% among 3,700; HEK293-KCC2, thallium flux FluoZin2 fluorescence; bidirectional: low = inhibitor, high = activator; shares compounds with Cl transport mod; AID 1717;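 active means thallium flux slope beyond 3 SD from same-plate DMSO control mean in most replicates, usually higher, sometimes lower; inconclusive means repeat tests gave conflicting results; inactive means no significant difference from controls in most replicates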;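 further: slope of initial-normalized fluorescence between seconds 10 and 20 after thallium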
HEK293 Tl flux2 – parental HEK flux effect, counter-screen 2 | hit rate 33% among 3,700 | thallium flux slope at 10 µM | shares compounds with Cl transport mod | HEK293 parental, thallium flux FluoZin-2 fluorescence slope | AID 1718;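 active means thallium flux slope above the same plate's solvent-control mean plus 3 SD in both duplicate wells; inconclusive means duplicate wells that disagreed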;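 further: run without ouabain in cells lacking the KCC2 cotransporter; slope of fluorescence scaled to its starting value between 10 and 20 s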
Active calls of the source: *; i = inactive; ? = inconclusive; . = no result given. Shown are actives, neighbours in structure and some others; about 12% of the full set was active somewhere.

SMILES	Calpain2 inh	Lmaj promast	ROMK primary	WT yeast gro inh	Cl transport mod	KCC2 sec1	KCC2 bumet counter	KCC2 sec2	HEK counter1	KCC2 ouabain	HEK293 Tl flux2
CCC(=O)Nc1ccc(C(=O)CSc2nc3ccccc3cc2CC)cc1	12	0	.	-2	.	.	.	.	.	.	.
O=C(NNC(=S)Nc1cccc(C(F)(F)F)c1)c1ccccc1Cl	-21	-4	.	-5	1.3	.	.	.	.	.	.
CCOc1ccc(-c2nc(-c3cccs3)c(CC(=O)O)s2)cc1OC	-138	2	0.29	-1	-3.1*	0.017	0.0058*	0.029	0.0072	0.015	0.01
CCOC(=O)c1nc2sc(C)c(C)c2c(=O)[nH]1	i	-6	-0.51	12	0.55	.	.	.	.	.	.
Cc1cc2c(cc1C)-c1nnc(-c3ccc4ccccc4n3)n1C(C)(C)C2	17	47	.	1	-5*	0.0065	0.0052	0.03	0.008	0.019	0.011
Cc1cc2nc(N3C(=O)CNC3=S)sc2cc1C	-8	2	0.52	40	19*	0.019*	0.058*	0.038	0.026*	0.041*	0.015*
Cc1ccccc1NC(=O)Cn1c(NCC(C)O)nc2ccccc21 (centres undefined)	-12	-5	.	8	1.1	.	.	.	.	.	.
Cc1cc([N+](=O)[O-])cc(/C=N/n2c(C)nc3ccccc3c2=O)c1O	-9	.	1.2	.	-3.3*	0.0072	?	0.029	0.0078	?	0.011
O=S(=O)(NCc1ccccc1)c1ccccc1Br	-13	.	.	.	-0.037	.	.	.	.	.	.
O=C(NCC1OCCc2ccccc21)c1cc(COc2c(F)cccc2F)on1 (centres undefined)	39	2	-0.85	12	-6*	0.0055	0.0044	?	?	0.013*	0.011
CCCCCN1C/C=C\C(c2ccc(OC)cc2)N(Cc2ccc(F)cc2)C(=O)C1 (centres undefined)	6	.	.	.	-2.5*	0.0096	0.0049	?	0.007	0.017*	0.0099
Cc1ccc(-c2csc3ncn(CC(=O)N4CCOCC4)c(=O)c23)cc1C	-4	40	-1.2	3	.	0.011	?	0.036	0.0048	0.021	0.012
O=C(O)CC(=O)NC12CC3CC(CC(C3)C1)C2	-14	2	0.19	-2	0.31	0.0092	0.0062	0.035	0.0079	0.022	?
CCCCC(c1nnnn1CC1CCCO1)N1CCN(c2nc3ccccc3s2)CC1 (centres undefined)	-51	99*	.	11	-4.1*	0.0059	0.0041	0.023*	?	0.012*	0.0095
Cc1ccc(C2=NC3(CCCC3)NC2=S)cc1	11	7	-0.76	8	5.6*	0.011	0.019*	0.03	0.011*	0.024	?
CCOC(=O)c1c(C)[nH]c(C(=O)COC(=O)c2ccc(O)cc2)c1C	5	.	.	.	.	.	.	.	.	.	.
CN(C)c1nc(N)nc(CSc2nc3cc(Cl)ccc3o2)n1	5	-4	0.53	12	.	.	.	.	.	.	.
CCCCC(=O)Nc1ccc(C(=O)Nc2nc(CC(=O)OCC)cs2)cc1	-38	7	0.0033	10	-0.072	.	.	.	.	.	.
Cc1cc(C)[n+]2[nH]c(N)c(N=Nc3ccccc3)c2n1	0	.	.	.	0.78	.	.	.	.	.	.
Cc1ccc(CN2CCN(Cc3ccc4c(c3)OCCO4)CC2CCO)cc1 (centres undefined)	14	48	0.00013	9	-0.4	.	.	.	.	.	.
O=C(CN1CCN(CC(=O)Nc2ccccc2Cl)CC1)Nc1ccc2c(c1)OCCO2	-38	23	-0.53	4	.	.	.	.	.	.	.
Cn1c(-c2ccc3nc(N)sc3c2)nc2cc(N)ccc21	i	34	1.8	5	.	?	?	0.031	0.0082	0.019	0.01
Cc1nn(CC(=O)O)c2ccccc12	27	-5	.	-8	6.6*	0.0093	0.0064	0.029	0.0076	0.056	0.0095
Cc1nc(NC(=S)Nc2ccccc2)sc1C	3	24	0.18	29	16*	0.0079	0.063*	0.05*	0.032*	0.05*	0.035*
S=c1[nH]nc(-c2ccco2)n1/N=C/c1cccs1	10	1	0.59	-8	2.3	.	.	.	.	.	.
SMILES	Calpain2 inh	Lmaj promast	ROMK primary	WT yeast gro inh	Cl transport mod	KCC2 sec1	KCC2 bumet counter	KCC2 sec2	HEK counter1	KCC2 ouabain	HEK293 Tl flux2
COc1ccc(C2CCCN2C(=S)Nc2cccc(C)c2C)cc1OC (centres undefined)	5	9	1.1	12	1.1	.	.	.	.	.	.
COCCNc1cc(C)c(C#N)c2nc3ccccc3n12	i	5	0.5	16	-0.88	0.01	?	0.03	0.0071	0.034	?
COC(=O)c1cnc(NNC(=O)c2ccc([N+](=O)[O-])cc2)nc1C(F)(F)F	13	.	.	.	3.5*	0.0092	0.011*	0.032	?	0.021	0.011
O=C(/C=C/c1cccs1)Nc1scc(-c2ccccc2)c1C(=O)O	-28	5	0.011	3	-4.2*	0.008	?	0.021*	0.008	0.014*	0.01
O=C(Oc1c(-c2ccccc2)oc2ccccc2c1=O)c1ccccc1	-19	-11	0.039	1	.	0.014*	0.068*	0.036	?	0.055*	?
CCc1c(C)sc(NC(=O)c2cc(C3CC3)on2)c1C#N	22	-8	.	10	3.7*	0.008	0.012*	0.029	0.011*	0.022	0.012*
COc1ccc(C(=O)Nc2nncs2)cc1S(=O)(=O)N1CC(c2ccccc2)CC1=O (centres undefined)	-20	1	.	12	.	0.0063	0.0051	0.029	0.0075	?	0.011
NS(=O)(=O)c1cnccc1Nc1ccc(Cl)cc1	-6	25	-0.22	4	.	.	.	.	.	.	.
CCCCNc1cc(C(=O)O)cc(S(N)(=O)=O)c1Oc1ccccc1	-52	-7	.	13	-6.4*	0.0063	0.0046	0.023*	0.0064	0.013*	0.0094
COC(=O)c1cc(OC)c(OC)cc1NC(=S)N1CCCCC1	30	89*	.	8	-3.9*	0.0062	0.005	0.031	0.0074	0.02	0.011
CCCNC(=S)N1CCC(C(=O)c2ccc(OC)cc2)CC1	-3	-6	.	14	0.65	.	.	.	.	.	.
Cc1ccc(C(=O)Nn2cnnc2)cc1S(=O)(=O)N1CCOCC1	-16	.	.	.	0.59	.	.	.	.	.	.
CN(C)/C=C/C(=O)c1nn(-c2ccc(F)cc2)ccc1=O	3	.	.	.	-0.99	.	.	.	.	.	.
